# H9c2 protect: cardioprotection against H2O2-induced cell death, primary screen, uHTS, H9c2 cells, ATPLite luminescence; AID 588492, 2011; protection from H2O2 cell death, % at 20 µM; actives 0.63% (n = 360,000); H9c2 cardiomyocytes, H2O2 injury protection, 2 h;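 active = compounds giving at least 50% protection of heart cells from peroxide-induced death in the single-dose screen, raw or plate-pattern-corrected value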;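 also: 0% = DMSO wells with peroxide and 100% = DMSO wells without peroxide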
# NTR1 ag: agonists of human NTR1, primary screen, imaging, U2OS cells, beta-arrestin-GFP, high content | AID 493036, 2011 | NTR1-U2OS beta-arrestin-GFP spot imaging, agonist mode | activation, % at 20 µM | Neurotensin receptor type 1 (Homo sapiens), P30989 | actives 0.17% (n = 330,000);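 active = activation at or above 40% of the spot to cytoplasm intensity ratio, with at least 20 cells analyzed; inconclusive = wells under 20 cells, flagged as cytotoxic or low count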;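 also: 0% = DMSO without peptide and 100% = 100 nM NTR1 peptide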
# Target sequence (P30989 whole entry, looked up): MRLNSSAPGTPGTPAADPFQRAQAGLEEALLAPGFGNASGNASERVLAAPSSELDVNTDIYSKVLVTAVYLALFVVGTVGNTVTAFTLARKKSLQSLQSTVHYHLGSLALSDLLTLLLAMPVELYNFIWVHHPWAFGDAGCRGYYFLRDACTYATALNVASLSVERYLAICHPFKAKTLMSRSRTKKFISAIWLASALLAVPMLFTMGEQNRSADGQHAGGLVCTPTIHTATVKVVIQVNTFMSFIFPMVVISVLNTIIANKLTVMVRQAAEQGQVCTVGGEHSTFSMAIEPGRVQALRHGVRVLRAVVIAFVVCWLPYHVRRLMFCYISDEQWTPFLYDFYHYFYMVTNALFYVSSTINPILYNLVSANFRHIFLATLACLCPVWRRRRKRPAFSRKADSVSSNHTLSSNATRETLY
# ALR inh: inhibitors of human ALR sulfhydryl oxidase, primary screen, biochemical, H2O2 detection, HRP-luminol luminescence, single point; purified ALR, DTT oxidation; inhibition, % (concentration not given with the values); actives 3.8% (n = 290,000); AID 485317, 2010;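 active = mean replicate inhibition above about 79%, with every replicate also reaching it, limit read from the data; inconclusive = only one of the two criteria met; inactive = mean below limit and not every replicate reaching it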
# SUMO HTRF inh: inhibitors of in vitro SUMOylation cascade, primary screen, biochemical, HTRF, uHTS; SUMO-conjugating enzyme UBC9 (Homo sapiens), P63279; HTRF SUMOylation assay, SAE1/SAE2 + UBC9; inhibition, % at 35 µM; actives 0.36% (n = 290,000); AID 2006, 2009; in the data active = inhibition above about 50%, passing the limit was not always enough; inconclusive = no clear call, values can overlap the other calls
# Target sequence (P63279 whole entry, looked up): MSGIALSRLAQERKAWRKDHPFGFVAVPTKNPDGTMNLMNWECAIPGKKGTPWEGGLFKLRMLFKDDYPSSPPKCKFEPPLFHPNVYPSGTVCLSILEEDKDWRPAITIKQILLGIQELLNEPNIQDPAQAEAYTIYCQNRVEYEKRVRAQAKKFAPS
# Active calls of the source: *; ? = inconclusive; · = no result given. In the library only some 3.9% were active in any assay of this set; here they are far more common.
SMILES,H9c2 protect,NTR1 ag,ALR inh,SUMO HTRF inh
CCOc1ccc(CC(=O)N2CCN=C2SCc2ccc([N+](=O)[O-])cc2)cc1,-19.6,2.8,99.4*,12.4
CCOc1ccc(NC(=O)/C(=C\c2ccc(OC(C)=O)c(OC)c2)NC(C)=O)cc1,4.1,-2.0,35.6,-6.5
C/C(N)=C(/C#N)C(=O)CSc1nnc(Nc2ccccc2C)s1,28.1,-0.1,5.4,18.5
Cc1nnc(N2C(=O)C(O)=C(C(=O)c3ccco3)C2c2ccc(F)cc2)s1 (stereo not given),16.5,-2.2,70.9,16.5
C[n+]1c2n(c3ccccc31)N=C(c1ccc(-c3ccccc3)cc1)CS2,-23.1,8.8,99.0*,12.2
CCOc1ccc(C(=O)/C=C/c2ccc(OC)c(OC)c2)cc1,7.5,5.9,97.2*,4.1
Fc1ccc(-n2c(-c3ccco3)n[nH]c2=S)cc1,-1.2,·,65.4,9.3
COc1cc(/C=N/Nc2nc3ccccc3[nH]2)cc(OC)c1O,-6.3,0.2,99.4*,8.3
O=C(NCc1nc2ccccc2[nH]1)c1ccc(Cl)c(S(=O)(=O)N2CCCC2)c1,3.9,-0.3,-5.5,-7.9
N#CCC(=O)Nc1ccc(C(=O)OCC(=O)NCc2ccc3c(c2)OCO3)cc1,6.3,-0.5,98.8*,·
COc1cc(NC(=O)c2ccc3c(SCC(=O)O)c4c(nc3c2)CCCC4)cc(OC)c1OC,-11.1,-0.7,97.2*,-1.1
COc1ccc(-c2cnc3c(NC=O)cc(-c4ccoc4)cn23)cc1OC,14.3,·,·,·
Cc1ccc(OCCOC(=O)c2c(-c3ccccc3)noc2C)cc1,-6.4,4.9,-2.4,7.6
CC(=O)N1CCN=C1SCc1ccc(C)cc1,-1.6,1.9,94.6*,-12.7
Cc1cc(C)cc(NC(=S)/C(=C(\[O-])c2ccc(Cl)cc2Cl)[n+]2ccc(C(C)(C)C)cc2)c1,1.5,2.4,-3.1,-2.7
O=C(O)COc1ccc2c3c(c(=O)oc2c1)CCCC3,-0.2,-0.9,-0.7,18.7
Nc1cc(=O)nc(SCC(=O)Nc2ccccc2)n1-c1ccccc1,-6.8,-0.1,1.7,-15.4
Cc1cc(OC(=O)c2ccccc2Br)cc(=O)n1C,34.9,3.1,26.2,-0.2
COc1ccc(Nc2cccccc2=O)cc1,4.0,-2.0,96.9*,12.0
Cc1cccc(OC(=O)NCCOC(=O)N(O)c2ccc(Cl)cc2)c1,-19.9,5.4,2.9,5.8
O=S1(=O)CC2N=C(N(Cc3ccc(F)cc3Cl)c3ccccc3F)SC2C1 (stereo not given),-3.9,0.5,98.0*,-15.6
Cc1cscc1-c1nc(NCC2CC2)nc2ccsc12,-1.0,·,·,·
O=C(COc1cccc2c1CCNC2=O)Nc1cccc(C(F)(F)F)c1,28.5,3.7,6.9,·
COC(=O)c1ccc(C(=O)NC2CCCN(Cc3ccc(Cl)cc3)C2)nc1 (stereo not given),5.8,-0.1,-8.6,14.7
COc1ccc(/C=C2\SC(=S)N(C(C)C(=O)NC3C=CS(=O)(=O)C3)C2=O)cc1 (stereo not given),-1.9,1.2,98.2*,-2.2
SMILES,H9c2 protect,NTR1 ag,ALR inh,SUMO HTRF inh
COc1cc(S(=O)(=O)N2CCn3cccc3C2C)ccc1NC(C)=O (stereo not given),8.4,-1.1,34.5,·
CC(=O)c1ccc(NC(=O)CSc2ccc(-c3sc(C)nc3C)nn2)cc1,13.6,2.8,99.2*,-5.0
Cc1oc(-c2ccccc2F)nc1CS(=O)(=O)CC(=O)NCCN(C)C1CCCCC1,6.1,1.0,-37.3,15.9
COc1cccc(/C=C/C(=O)OCC(=O)NCCc2ccccc2)c1,2.9,-0.5,-6.7,-11.7
O=C(CSc1nnc(CNC(=O)c2ccco2)o1)Nc1ccc(Br)cc1,2.4,0.0,99.0*,11.1
CC(=O)Nc1ccc(/C=N/Nc2nc3ccccc3[nH]2)cc1,-2.1,-1.2,·,0.1
CC1(C)Nc2ccccc2N(CCC(=O)N2CCOCC2)C1=O,8.0,-0.5,·,-5.3
CC1Cc2nc(SCC(N)=O)n(C)c(=O)c2S1 (stereo not given),10.5,-1.2,0.6,0.8
Cc1ccc(N2CC(C(=O)NCc3n[nH]c(=O)c4ccccc34)CC2=O)cc1C (stereo not given),72.0*,-0.4,-1.2,·
Cc1ccc(CNc2ncc(-c3ccccc3)n2C)o1,3.1,1.3,98.2*,18.7
CNC(=S)N1CCN(c2cccc(OC)c2)CC1,3.4,-1.3,99.0*,18.2
CCSC1=C(C#N)C(c2ccc3c(c2)OCO3)C2=C(CCCC2=O)N1 (stereo not given),-15.1,0.7,10.0,22.3
CCCn1c(NC(=O)c2ccc(Cl)c(S(=O)(=O)N3CCCC3)c2)nc2ccccc21,61.3*,9.7,-0.9,-27.5
COc1ccc(C(=O)N/N=C/c2c(CO)cnc(C)c2O)cc1,17.8,-1.0,2.5,24.6
CCCCc1ccc(NC(=O)CSc2nc(=O)n(CCCN3CCOCC3)c3c2CCC3)cc1,1.8,2.0,99.0*,·
CCOC(=O)C1=C(COC(=O)CCOc2ccc(OC)cc2)NC(=O)NC1C (stereo not given),2.9,0.8,0.6,·
CCN(CC)c1ccc(/C=N/O)cc1,5.1,-0.3,·,3.1
CCCC(=O)N1CCc2cc(-c3nc(N)sc3C)ccc21,0.6,0.8,98.2*,13.3
O=C1c2c(O)cc(O)cc2O[C@H](c2ccc(O)cc2)[C@H]1O,1.0,-1.1,87.3*,·
COC(=O)Cn1c(=NC(=O)c2ccc(Cl)s2)sc2cc(C)ccc21,-9.7,-1.5,-3.1,-2.6
CCOC(=O)c1ccc(NC(=O)CSc2nc3c(c(=O)n2CC)SC(C)C3)cc1 (stereo not given),-0.2,6.5,98.6*,2.5
O=C(O)CCc1ccc(-c2ccc(F)cc2)n1NC(=O)c1ccco1,6.2,-1.0,12.1,-6.3
CC(OC(=O)c1ccc(NC(=O)CC#N)cc1)C(=O)Nc1ccc2c(c1)OCCO2 (stereo not given),-5.9,0.6,97.3*,·
Nc1ccc(Nc2ccccc2)c(Cl)c1,-3.7,4.3,99.6*,-31.6
CS(=O)(=O)c1ccc(N)c(SSc2cc(S(C)(=O)=O)ccc2N)c1,16.4,4.1,98.7*,·
SMILES,H9c2 protect,NTR1 ag,ALR inh,SUMO HTRF inh
O=C(NCc1ccccc1)C1CCCN1S(=O)(=O)c1cccc2cccnc12 (stereo not given),3.0,2.0,-174.9,-8.0
NNC(=O)c1snnc1-c1ccccc1,-0.6,0.6,-36.3,10.8
O=C(COc1ccc(/C=N/NC(=O)c2ccccc2Br)cc1)Nc1ccccc1,5.3,0.3,-4.0,3.0
COc1ccc(N2CCN(C(=O)CSc3nnnn3C3CC3)CC2)cc1,6.6,-2.4,86.6*,·
CC(=O)c1c(C)n(-c2cccc(Cl)c2)c2ccc(O)cc12,61.7*,2.9,-2.8,-4.5
COC(=O)N/N=C/c1cc(Br)ccc1O,0.0,0.8,-4.3,10.6
COc1ccc(CCNC(=O)C(=O)NCC2CCCN2S(=O)(=O)c2ccccc2)cc1OC (stereo not given),73.5*,0.4,·,·
C=CCOc1ccccc1/C=C/C(=O)O,0.7,-0.4,-4.5,6.8
